Screening results (PubChem)
The list is not random: actives were taken first. Their share in the collection is about 15%.
TDP1 cell CPT – DT40-hTDP1 cell growth loss with CPT; chicken DT40 Tdp1-/-;hTDP1 cells + 20 nM CPT, ATP luminescence, 48 h; 420,000 tested, 12% active; Potency, µM (highest dose often 46.2 µM), usual class: inhibitors; AID 686979; further: nearly all actives have a fitted effect of over 55% in size
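Cell growth measured by CellTiter-Glo luminescence after a minimum 48 h, 37 C compound exposure with 20 nM CPT in Tdp1-knockout DT40 cells stably expressing hTDP1, seeded 400/well; qHTS titration format.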
Gal4-VP16 FLuc – inhibits Gal4-VP16 luciferase reporter, ROR gamma counter-screen | Drosophila S2 Gal4-VP16 UAS-luciferase, luminescence, 20 h | Potency, µM (titrated, usually from 53.6 µM), hits mostly inhibitors | 310,000 tested, 3.5% active;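 further: Gal4-VP16 expression switched on by copper sulfate through the metallothionein promoter; nearly all actives have a fitted effect of over 50% in size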
TDP1 cell noCPT – qHTS for Inhibitors of human tyrosyl-DNA phosphodiesterase 1 (TDP1): qHTS in cells in absence of CPT | DT40 Tdp1-/- hTDP1 cells, no CPT, ATP luminescence, 48 h | Potency, µM (highest dose often 46.2 µM), most hits filed as inhibitors | 420,000 tested, 15% active; further: nearly all actives have a fitted effect of over 55% in size
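Luminescent ATP content (CellTiter-Glo) served as the growth readout. Knockout chicken DT40 cells expressing human TDP1 were exposed to compounds without camptothecin for a minimum 48 hr at 37 °C.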
ELG1 repair inh – inhibitors of ELG1-dependent DNA repair in HEK293T cells | HEK293T ELG1-luciferase reporter, luminescence, 16 h; DNA damage induced by 5-fluorouridine | 330,000 tested, 2.3% active | Potency, µM (doses to about 46.1 µM), actives largely listed as inhibitors; further: nearly all actives have a fitted effect of over 55% in size
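Cells (2,000 per well) received 5-fluorouridine plus test compound or DMSO and were incubated 16 hr at 37 °C, 5% CO2. Luciferase activity was read by luminescence 30 min after ONE-Glo addition; signal suppression marked inhibition of damage-induced ELG1 function.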
RORg inh – blocks mouse ROR gamma transcriptional activity | Potency, µM (top dose mostly 53.6 µM), usual class: inhibitors | P51450 | 310,000 tested, 5.4% active | AID 2551 | Drosophila S2 Gal4-RORgamma UAS-luciferase reporter, 20 h; further: nearly all actives have a fitted effect of over 60% in size
Target sequence (P51450 whole entry, looked up, the tested form may be a part): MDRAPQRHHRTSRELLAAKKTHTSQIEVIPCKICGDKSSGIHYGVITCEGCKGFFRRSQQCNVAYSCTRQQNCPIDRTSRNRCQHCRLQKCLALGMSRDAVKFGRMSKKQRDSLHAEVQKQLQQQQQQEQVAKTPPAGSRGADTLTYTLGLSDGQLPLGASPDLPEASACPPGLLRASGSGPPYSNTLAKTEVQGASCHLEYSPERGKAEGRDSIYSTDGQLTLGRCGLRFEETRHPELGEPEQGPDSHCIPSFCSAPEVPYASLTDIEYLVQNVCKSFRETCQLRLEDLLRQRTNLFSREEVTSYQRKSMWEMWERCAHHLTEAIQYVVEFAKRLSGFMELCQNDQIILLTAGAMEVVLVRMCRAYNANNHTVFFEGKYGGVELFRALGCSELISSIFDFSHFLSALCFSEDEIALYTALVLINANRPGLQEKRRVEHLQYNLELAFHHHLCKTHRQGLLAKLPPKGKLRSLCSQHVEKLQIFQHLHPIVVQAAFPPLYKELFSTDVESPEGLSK
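Drosophila Schneider cells stably carrying a metallothionein-driven Gal4 DBD–ROR gamma fusion and a UAS-Photinus luciferase reporter were exposed to compound for 1 hr, then induced with copper sulfate (700 uM final) for 20 hr at ambient temperature before luminescence reading.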
ALOX12 inh – inhibitors of human 12S-lipoxygenase ALOX12; P18054; purified 12hLO, xylenol orange hydroperoxide absorbance; Potency, µM (series often up to 108 µM), most hits filed as inhibitors; 580,000 tested, 1.1% active; AID 1671190
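Hydroperoxide product was detected by ferrous iron/xylenol orange as the 573 to 405 nm absorbance ratio. Arachidonic acid at 40 uM (final) was turned over for 30 min at room temperature by 150 nM human 12hLO, pH 7.0 Hepes buffer, after 15 min compound preincubation.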
A number is an active result; [ ] = another dose, or the depositor's remark. The call rests on the fitted dose curve; in most records, active means well fitted curve in the direction sought with a large enough effect; inconclusive means small, poorly fitted or top-dose-only effect, or another doubt; inactive means no such curve, though single readings can be large; an effect the other way counts as inactive or inconclusive.

Results for C=CCN(c1ccccc1OC)S(=O)(=O)c1cccc(C(=O)NC2=NCCS2)c1 ?
TDP1 cell CPT: inconclusive; TDP1 cell noCPT: 23µM; ELG1 repair inh: 23µM; ALOX12 inh: inactive

How did Cc1cccc(C2CC(=O)Nc3cc4c(cc32)OCO4)c1 (centres undefined) do in these assays?
TDP1 cell CPT: inconclusive; TDP1 cell noCPT: 21µM; ALOX12 inh: inactive

What do the screens show for `CCOC(=O)Cn1nc(-c2ccccc2)c2cnc3ccc(OCC)cc3c21`?
TDP1 cell CPT: 13µM; TDP1 cell noCPT: 20.6µM; ALOX12 inh: inactive

How did O=C(NCC1(c2ccccc2)CCC1)C12CC3CC(CC(C3)C1)C2 do in these assays?
ALOX12 inh: inactive

What do the screens show for `CC(C)Cc1cc(CNC(=O)[C@H]2CNC[C@H](C(=O)N3CCCC3)C2)no1`?
ALOX12 inh: inactive

How did CCOc1cc(N2CCOCC2)c(OCC)cc1NC(=O)c1ccc(S(=O)(=O)N(C)C)cc1 do in these assays?
TDP1 cell CPT: inconclusive; Gal4-VP16 FLuc: inactive; TDP1 cell noCPT: inconclusive; ELG1 repair inh: inconclusive; RORg inh: inactive; ALOX12 inh: inactive

What do the screens show for `CC12CC3CC(C)(C1)CC(C(=O)NC(=S)N1CCCCC1)(C3)C2`?
TDP1 cell CPT: inconclusive; Gal4-VP16 FLuc: inconclusive; TDP1 cell noCPT: inconclusive; ELG1 repair inh: inactive; RORg inh: 0.447µM; ALOX12 inh: 25.1µM

Results for Cn1c(=O)c2c(nc(N/N=C/c3ccc(OC(=O)c4ccco4)cc3)n2Cc2ccccc2Cl)n(C)c1=O ?
TDP1 cell CPT: 6.5µM; Gal4-VP16 FLuc: inactive; TDP1 cell noCPT: 8.2µM; ELG1 repair inh: 16µM; RORg inh: inactive

What do the screens show for `CCC(C)c1ccc(S(=O)(=O)N2CCN(C(C)C(=O)NC3CCCC3)CC2)cc1` (centres undefined)?
TDP1 cell CPT: 15µM; TDP1 cell noCPT: inconclusive; ELG1 repair inh: inconclusive; ALOX12 inh: inactive

Results for COc1ccc(C2=NOC(Cn3nc(C(=O)NCc4cccc(C(F)(F)F)c4)cc3-c3ccccc3)C2)cc1 (centres undefined) ?
TDP1 cell CPT: 18.4µM; TDP1 cell noCPT: inconclusive; ELG1 repair inh: inactive; ALOX12 inh: inactive

How did CC(C)NC(=O)Cn1cccc1-c1nc(-c2ccc(Cl)cc2)no1 do in these assays?
ALOX12 inh: inactive

How did CC(C)C(=O)Nc1nc2cc3c(cc2s1)OCO3 do in these assays?
TDP1 cell CPT: 5.17µM; Gal4-VP16 FLuc: inconclusive; TDP1 cell noCPT: 4.61µM; ELG1 repair inh: inconclusive; RORg inh: inactive; ALOX12 inh: inactive

How did CCCc1nc(SC)ncc1C(=O)Nc1ccccc1F do in these assays?
ALOX12 inh: inactive

Results for C=CCn1c(SC)nc2sc3c(c2c1=O)CCc1ccccc1-3 ?
TDP1 cell CPT: inconclusive; Gal4-VP16 FLuc: inactive; TDP1 cell noCPT: inconclusive; ELG1 repair inh: inconclusive; RORg inh: inactive; ALOX12 inh: inactive

Results for Cc1onc(-c2c(F)cccc2Cl)c1-c1ncc(-c2ccc(Cl)cc2)o1 ?
ALOX12 inh: inactive

What do the screens show for `CN1c2cc(C(=O)NCc3ccc(F)cc3Cl)ccc2C(=O)N2CCCCC21` (centres undefined)?
ALOX12 inh: inactive

How did CCOC(=O)c1sc(-c2ccccc2)cc1N do in these assays?
TDP1 cell CPT: inactive; TDP1 cell noCPT: inactive; ELG1 repair inh: inconclusive; RORg inh: inactive[0.365 µM]; ALOX12 inh: inactive

Results for COC(=O)c1ccc2nc(-c3ccc(C#N)cc3)c(Cc3cccc(Cl)c3)n2c1 ?
TDP1 cell CPT: 20.6µM; TDP1 cell noCPT: 20.6µM; ALOX12 inh: inconclusive

Results for Cc1ccc(-c2nonc2NC(=O)c2ccccc2)cc1 ?
ALOX12 inh: inactive

Results for Cc1cc(C(=O)Nc2ccncc2)c2ccccc2n1 ?
TDP1 cell CPT: inactive; Gal4-VP16 FLuc: inactive; TDP1 cell noCPT: inactive; ELG1 repair inh: 23.1µM; RORg inh: inactive

What do the screens show for `CC(C)Nc1ncnc2c1cnn2-c1ccccc1`?
TDP1 cell CPT: inactive; Gal4-VP16 FLuc: 14µM; TDP1 cell noCPT: inconclusive; ELG1 repair inh: inconclusive; RORg inh: inconclusive; ALOX12 inh: inactive

What do the screens show for `Cc1noc(C)c1CN1CCc2nc(C(=O)Nc3cccc(C(F)(F)F)c3)oc2CC1`?
ALOX12 inh: inactive

Results for COc1ccc(NC(=O)c2oc3ccccc3c2NC(=O)Cc2ccc(F)cc2)c(OC)c1 ?
TDP1 cell CPT: 11.6µM; TDP1 cell noCPT: 8.2µM; ALOX12 inh: inactive

Results for O=C(NCc1cccc(C(F)(F)F)c1)c1cc(-c2ccccc2)nn1CC1CC(c2cccnc2)=NO1 (centres undefined) ?
TDP1 cell CPT: inactive; TDP1 cell noCPT: inconclusive; ALOX12 inh: inconclusive

How did Cc1ccc2[nH]c(=O)c(NC(N)=S)nc2c1 do in these assays?
TDP1 cell CPT: inactive; Gal4-VP16 FLuc: inconclusive; TDP1 cell noCPT: inactive; ELG1 repair inh: inactive; RORg inh: 11µM; ALOX12 inh: inconclusive

How did CCOC(=O)[C@]12CCC=C1N(Cc1ccc(Cl)cc1Cl)C(=O)[C@H](CC(=O)N1CCCCC1)C2 do in these assays?
TDP1 cell CPT: inconclusive; TDP1 cell noCPT: inconclusive; ALOX12 inh: inactive

How did COC[C@@H]1CN(C(=O)c2cccc(C#N)c2)C[C@H]1c1nc(C2CC2)no1 do in these assays?
ALOX12 inh: inactive

How did COc1ccc(-n2nc(C(=O)NCC(=O)N3CCN(c4ccccc4F)CC3)c3ccccc3c2=O)cc1OC do in these assays?
TDP1 cell CPT: inconclusive; Gal4-VP16 FLuc: inactive; TDP1 cell noCPT: 13µM; ELG1 repair inh: inconclusive; RORg inh: inactive; ALOX12 inh: inactive

How did CC(=O)CSc1cc(-c2ccccc2)nc2ncnn12 do in these assays?
TDP1 cell CPT: inactive; Gal4-VP16 FLuc: 15.8µM; TDP1 cell noCPT: inconclusive; ELG1 repair inh: inactive; RORg inh: 2.51µM; ALOX12 inh: inactive

Results for Cc1cc(C)n(-c2ncc(C#N)cn2)n1 ?
TDP1 cell CPT: inactive; Gal4-VP16 FLuc: inactive; TDP1 cell noCPT: inactive; ELG1 repair inh: inactive; RORg inh: inactive; ALOX12 inh: inconclusive

Results for CN(c1ccccc1)S(=O)(=O)c1ccc(Cl)c(C(=O)Nc2nc3ccccc3[nH]2)c1 ?
TDP1 cell CPT: 15µM; Gal4-VP16 FLuc: 7.1µM; TDP1 cell noCPT: 15µM; ELG1 repair inh: 23µM; RORg inh: 4µM; ALOX12 inh: inactive

Results for CS(=O)(=O)c1ccc(-c2nnc(NC(=O)C3=COCCO3)o2)cc1 ?
TDP1 cell CPT: inactive; TDP1 cell noCPT: inactive; ELG1 repair inh: inactive; ALOX12 inh: inactive

What do the screens show for `O=C(N/N=C/c1ccc(Cl)cc1)c1ccc2c(c1)OCO2`?
TDP1 cell CPT: inconclusive; Gal4-VP16 FLuc: inactive; TDP1 cell noCPT: 13µM; ELG1 repair inh: inconclusive; RORg inh: inactive; ALOX12 inh: inconclusive
